Source: PubChem BioAssay AID1159580 (chemical genetic matrix, 2015)
Among all 5,500 compounds or so, about 2,000 (36%) were called active. Inconclusive results (about 18%) are left out. Rule as the data show it: active = normalized growth mostly below about 0.91 (no sharp cut-off); inconclusive = no clear call, values can overlap the other calls; inactive = mostly above about 0.92. Some of the results follow.

Experiment: chemical genetic growth profiling, strain panel (AID 1159580);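 also: tested at 20 µM; growth read once vehicle control cultures reached saturation at 30 °C; 1 = growth at the plate median or of vehicle wells; lower values mean less growth of the strain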
Settings: S. cerevisiae deletion strains, growth OD

Measured: normalized growth

CCC(=O)Nc1ccc(Cl)c(Cl)c1
inactive: locus YAL013W, strain DEP1, active compounds read low 0.99 | locus YAL021C, strain ccr4, active compounds read low 0.975 | locus YAL026C, strain drs2, active compounds read low 0.994 | locus YAL030W, strain snc1, active compounds read low 1.01 | locus YBL061C, strain skt5, active compounds read low 0.978 | locus YBR009C, strain hhf1, active compounds read low 0.982 | locus YBR021W, strain FUR4, active compounds read low 0.952 | locus YBR023C, strain chs3, active compounds read low 0.988 | locus YBR171W, strain sec66, active compounds read low 0.983 | locus YBR229C, strain ROT2, active compounds read low 1 | locus YBR231C, strain swc5, active compounds read low 0.982 | locus YBR279W, strain paf1, active compounds read low 0.99 | locus YCL011C, strain gbp2, active compounds read low 0.983 | locus YCL016C, strain dcc1, active compounds read low 0.989 | locus YCL029C, strain bik1, active compounds read low 1.01 | locus YCL061C, strain MRC1, active compounds read low 0.986 | locus YCL069W, strain vba3, active compounds read low 0.996 | locus YCR088W, strain abp1, active compounds read low 0.99 | locus YDL005C, strain med2, active compounds read low 0.981 | locus YDL035C, strain GPR1, active compounds read low 0.988 | locus YDL040C, strain nat1, active compounds read low 0.99 | locus YDL074C, strain BRE1, active compounds read low 0.898 | locus YDL101C, strain DUN1, active compounds read low 0.999 | locus YDL134C, strain PPH21, active compounds read low 1 | locus YDL185W, strain tfp1, active compounds read low 0.99 | locus YDL192W, strain arf1, active compounds read low 0.994 | locus YDR001C, strain nth1, active compounds read low 0.989 | locus YDR069C, strain doa4, active compounds read low 0.971 | locus YDR101C, strain arx1, active compounds read low 0.991 | locus YDR137W, strain rgp1, active compounds read low 1.03 | locus YDR150W, strain NUM1, active compounds read low 0.998 | locus YDR159W, strain sac3, active compounds read low 0.959 | locus YDR162C, strain NBP2, active compounds read low 0.985 | locus YDR195W, strain ref2 0.956 | locus YDR297W, strain sur2, active compounds read low 0.988 | locus YDR318W, strain mcm21, active compounds read low 0.996 | locus YDR334W, strain swr1, active compounds read low 0.996 | locus YDR335W, strain msn5, active compounds read low 0.988 | locus YDR388W, active compounds read low 1 | locus YDR392W, strain spt3, active compounds read low 0.98 | locus YDR502C, strain sam2, active compounds read low 0.998 | locus YEL003W, strain gim4, active compounds read low 0.992 | locus YEL037C, strain rad23, active compounds read low 1 | locus YEL061C, strain CIN8 (second series), active compounds read low 0.978 | locus YEL061C, strain CIN8, active compounds read low 0.994 | locus YER016W, strain bim1, active compounds read low 0.991 | locus YER110C, active compounds read low 0.996 | locus YER111C, strain swi4, active compounds read low 0.989 | locus YER155C, strain BEM2 (second series), active compounds read low 0.998 | locus YER155C, strain BEM2, active compounds read low 1.01 | locus YER167W, strain BCK2, active compounds read low 1 | locus YFR010W, strain ubp6, active compounds read low 0.993 | locus YGL078C, strain dbp3, active compounds read low 1.01 | locus YGL086W, strain mad1, active compounds read low 0.997 | locus YGL167C, strain pmr1, active compounds read low 0.984 | locus YGL173C, strain kem1, active compounds read low 0.978 | locus YGL227W, strain vid30, active compounds read low 0.988 | locus YGL240W, strain doc1, active compounds read low 0.96 | locus YGL248W, strain PDE1, active compounds read low 0.993 | locus YGL253W, strain hxk2, active compounds read low 1 | locus YGR078C, strain PAC10, active compounds read low 0.961 | locus YGR135W, strain pre9, active compounds read low 0.982 | locus YGR229C, strain SMI1, active compounds read low 0.958 | locus YGR252W, strain gcn5, active compounds read low 0.874 | locus YHR013C, strain ard1, active compounds read low 0.971 | locus YHR027C, strain rpn1, active compounds read low 0.994 | locus YHR030C, strain SLT2, active compounds read low 0.978 | locus YHR079C, strain IRE1 (second series), active compounds read low 0.999 | locus YHR094C, strain hxt1, active compounds read low 1 | locus YHR129C, strain ARP1, active compounds read low 0.988 | locus YHR142W, strain chs7, active compounds read low 1 | locus YHR200W, strain rpn10, active compounds read low 1 | locus YIL066C, strain RNR3, active compounds read low 0.991 | locus YIL073C, strain SPO22, active compounds read low 1.01 | locus YIL125W, strain kgd1, active compounds read low 1 | locus YIR030C, strain dcg1, active compounds read low 1 | locus YJL092W, strain hpr5, active compounds read low 0.985 | locus YJL095W, strain BCK1 (second series), active compounds read low 0.996 | locus YJL095W, strain BCK1, active compounds read low 0.924 | locus YJL115W, strain asf1, active compounds read low 0.992 | locus YJL129C, strain trk1, active compounds read low 0.968 | locus YJL134W, strain LCB3, active compounds read low 0.986 | locus YJL154C, strain vps35, active compounds read low 0.998 | locus YJL164C, strain tpk1, active compounds read low 1.01 | locus YJL166W, strain qcr8, active compounds read low 0.986 | locus YJL168C, strain set2, active compounds read low 1 | locus YJL187C, strain SWE1 (second series), active compounds read low 1.01 | locus YJL187C, strain SWE1, active compounds read low 0.984
